The results in this text go back to PubChem BioAssay AID651821 (The Scripps Research Institute Molecular Screening Center, 2012).

Hit rate of the full screen: of about 370,000 compounds, about 4,700 (1.3%) were called active. The list comes from a sample in which actives are over-represented; it also holds similar structures and randomly drawn compounds. Values without a mark were called inactive.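 The calls were made as follows: active = inhibition above the plate cutoff, the mean of all test compounds on that plate plus 3 SD (cut at about 35% in these data); inactive = the rest.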

The nature of this assay: small molecules binding CAG repeat RNA – biochemical, fluorescence, primary screen (AID 651821).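 Also: 0% = DMSO alone and 100% = 100 µM mitoxantrone as full dye displacement; higher means more dye released from RNA so lower well fluorescence.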 As to conditions: r(CAG) RNA repeat, TO-PRO-1 dye displacement fluorescence; at 3 µM; hits give high values.
For `Cc1[nH]c2ccc(S(N)(=O)=O)cc2c1C`, the inhibition – broadly, the drop in the measured response relative to a control, in per cent – is 2.18%. `CC(=O)Oc1ccc(N(C(C)=O)S(=O)(=O)c2ccc3ccccc3c2)cc1Br`: the inhibition was 2.18%. Next, `CN1C[C@]2(C=C3CCCCC3n3c(=O)n(-c4ccccc4)c(=O)n32)N=C1NC(=O)c1ccccc1` (stereo partly specified): 8.01%; `COc1ccc(CCNC(=O)COC(=O)c2cc(=O)c3ccccc3o2)cc1`: 0.17%. With `O=S1(=O)c2ccc(Br)cc2OC[C@H](Cc2ccccc2)N1Cc1cn(Cc2ccccc2)nn1`, the inhibition is 9.1%.

Turning to `COC(=O)[C@]12C[C@H](CC(=O)N3CCOCC3)C(=O)N(Cc3ccc(Cl)cc3Cl)C1=C[C@H](COCc1ccccc1)O[C@@H]2C`, the inhibition was 4.28%. For the compound `Cc1ccc(OCCC(=O)Nc2ccc(S(=O)(=O)Nc3nccs3)cc2)cc1`, the inhibition is 36.9% (active). `CCS(=O)(=O)c1ccc(C(=O)NC)c(Cl)c1Cl`: the inhibition is -0.44%. Consider `COc1ccc(F)cc1S(=O)(=O)NCC(c1ccc2c(c1)OCO2)N1CCN(C)CC1` (stereo unspecified), for which the inhibition is -3.68%.

On to `CN(C)C(=O)N1CCN(C(=O)[C@@H](Cc2ccccc2)NC(=O)[C@H]2O[C@@H](n3ccc(N)nc3=O)[C@H](O)[C@@H]2O)CC1`, for which the inhibition was 2.21%. For the compound `CCCCCCCCN1C(=O)[C@@H](CC(=O)NCCCC)C[C@@]2(C(=O)OC)C1=C[C@H](C(C)(C)C)O[C@@H]2C`, the inhibition was 0.05%. For `Nc1ccn([C@@H]2O[C@H](C(=O)N[C@H]3CCCCNC3=O)[C@@H](O)[C@H]2O)c(=O)n1`, the inhibition is -0.39%. For the compound `CC(=O)Nc1ccc(-c2csc(NC(=O)Nc3ccccc3)n2)cc1`, the inhibition was 53.7% (active). With `COc1cc(/C=C/C(=O)OCC(=O)Nc2cccc(Oc3ccccc3)c2)ccc1O`, the inhibition was 15.1%. Turning to `O=C(c1ccc2c(c1)OCO2)N1CCNc2ccccc2C1`, the inhibition was 2.38%. For `Cc1cc(C(=O)Nc2ccc(C)c(S(=O)(=O)N3CCOCC3)c2)c2ccccc2n1`, the inhibition is 5.4%. Next, `O=C(COC(=O)/C=C/c1cccc(Cl)c1)NCc1cccs1`: -1.04%; `N#Cc1c(-c2ccccc2)nc(SCc2cccc(C(F)(F)F)c2)[nH]c1=O`: 91.1% (active). The value for `COC(=O)c1cc(S(=O)(=O)N2CCN(c3ccccc3C)CC2)cn1C` was 1.46%; that for `CC(OC(=O)c1ccccc1N1C(=O)C2C3CCC(C3)C2C1=O)C(=O)c1ccccc1` (stereo unspecified) was -4.3%; that for `COC(=O)C[C@H]1CC[C@H]2[C@H](COc3ccc(NC(=O)C4CC4)cc3C(=O)N2C)O1` was -1.01%. The value for `COC(=O)[C@]12C[C@H](CC(=O)NCCC(C)C)C(=O)N(CCc3ccc(OC)c(OC)c3)C1=C[C@H](C(C)(C)C)O[C@@H]2C` was 0.35%; that for `Cc1ccc(-n2ncc3c(Nc4cccc(C(=O)O)c4)ncnc32)cc1` was 40.9% (active).

Consider `CCCCC[C@@H]1C=C(C(=O)OCC)[C@H](c2ccccc2)N1S(=O)(=O)c1ccc(C)cc1`, for which the inhibition was 5.36%. Next, `CCOc1ccc(-n2c(SCC(=O)Nc3cc(C)c(NC(=O)c4ccccc4)cc3OC)nnc2-c2cccc(Cl)c2)cc1`: 12.6%; `Cc1sc(NC(=O)c2ccc3ncsc3c2)c(C(N)=O)c1C`: 35.7% (active). With `COc1ccc(C(C(=O)Nc2c(C)cccc2C)N2CCN(c3ccc(C)cc3)CC2)cc1` (stereo unspecified), the inhibition was 1.38%.

For the compound `O=C(CSc1nnc(COc2ccccc2)n1Cc1ccco1)c1ccc2ccccc2c1`, the inhibition was 10.1%. Next, `CC(C)OC(=O)c1ccc(COc2ccc3ccc(=O)oc3c2)o1`: -0.52%. For the compound `C=CCN1C(=O)[C@@H](CC(=O)NCC2CCCCC2)[C@]2(C(=O)OC)CCCCC=C12`, the inhibition is 2.39%.

As to `COP(=O)(O)CNC(=O)OCc1ccccc1`, the inhibition was 3.7%. The value for `COc1ccc(CNC(=O)COC(=O)C2=Cc3ccccc3OC2)cc1` was 78.9% (active); that for `O=C(NCc1ccco1)C1CCCN(S(=O)(=O)c2ccc(Cl)s2)C1` (stereo unspecified) was -0.27%. For `O=S1(=O)c2c(cccc2N2CC[C@H](O)C2)O[C@@H]2CCN1C2`, the inhibition is 2.13%.

Regarding `COc1ccc(C(=O)C(C)OC(=O)c2cccc(S(=O)(=O)Nc3c(C)n(C)n(-c4ccccc4)c3=O)c2)cc1` (stereo unspecified), the inhibition is 7.06%. For the compound `C=CCOc1cccc(C2C(C(=O)c3ccc(C)o3)=C(O)C(=O)N2c2nnc(C)s2)c1` (stereo unspecified), the inhibition was 6.27%.
